# Data from the supplement of paper PMC4466140.
# Columns and labels:
# Assay in all cases: SPOT peptide array binding signal intensity (averaged, normalized) (arbitrary units (background-subtracted, floor 0; scale differs between SH3 domains)); higher = stronger binding of the SH3 domain to the peptide
# [1] = biological target: AgAbp1
# Protocol: (§1)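 GST-tagged SH3 domains from S. cerevisiae (Sc), A. gossypii (Ag), C. albicans (Ca) and S. pombe (Sp) were incubated at 10 ug/ml overnight at 4 C on cellulose SPOT membranes carrying 292 synthetic 15-mer peptides mined from the S. cerevisiae proteome (cysteines replaced by serines). Binding was detected with anti-GST antibody, HRP secondary and chemiluminescence, quantified with Genespotter, and reported as normalized spot intensities averaged over biological replicates.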
# [2] = biological target: AgBbc1
# Protocol: as §1
# [3] = biological target: AgBem1-D1
# Protocol: as §1
# [4] = biological target: AgBzz1-D1
# Protocol: as §1
# [5] = biological target: AgBzz1-D2
# Protocol: as §1
# [6] = biological target: AgCyk3
# Protocol: as §1
# [7] = biological target: AgFus1
# Protocol: as §1
# [8] = biological target: AgHof1
# Protocol: as §1
# [9] = biological target: AgHse1
# Protocol: as §1
# [10] = biological target: AgLsb1
# Protocol: as §1
# [11] = biological target: AgLsb4
# Protocol: as §1
# [12] = biological target: AgMyo5
# Protocol: as §1
# [13] = biological target: AgNbp2
# Protocol: as §1
# [14] = biological target: AgRvs167
# Protocol: as §1
# [15] = biological target: AgSho1
# Protocol: as §1
# [16] = biological target: AgSla1-D1-D2
# Protocol: as §1
# [17] = biological target: AgSla1-D3
# Protocol: as §1
# [18] = biological target: CaAbp1-D1
# Protocol: as §1
# [19] = biological target: CaAbp1-D2
# Protocol: as §1
# [20] = biological target: CaBbc1
# Protocol: as §1
# [21] = biological target: CaBem1-D1
# Protocol: as §1
# [22] = biological target: CaBzz1-D1
# Protocol: as §1
# [23] = biological target: CaBzz1-D2
# Protocol: as §1
# [24] = biological target: CaCyk3
# Protocol: as §1
# [25] = biological target: CaFus1
# Protocol: as §1
# [26] = biological target: CaHof1
# Protocol: as §1
# [27] = biological target: CaHse1
# Protocol: as §1
# [28] = biological target: CaLsb1
# Protocol: as §1
# [29] = biological target: CaLsb4
# Protocol: as §1
# [30] = biological target: CaMyo5
# Protocol: as §1
# [31] = biological target: CaNbp2
# Protocol: as §1
# [32] = biological target: CaRvs167
# Protocol: as §1
# [33] = biological target: CaRvs167-3
# Protocol: as §1
# [34] = biological target: CaSho1
# Protocol: as §1
# [35] = biological target: CaSla1-D1-D2
# Protocol: as §1
# [36] = biological target: CaSla1-D3
# Protocol: as §1
# [37] = biological target: ScAbp1
# Protocol: as §1
# [38] = biological target: ScBbc1
# Protocol: as §1
# [39] = biological target: ScBem1-D1
# Protocol: as §1
# [40] = biological target: ScBzz1-D1
# Protocol: as §1
# [41] = biological target: ScBzz1-D2
# Protocol: as §1
# [42] = biological target: ScCyk3
# Protocol: as §1
# [43] = biological target: ScFus1
# Protocol: as §1
# [44] = biological target: ScHof1
# Protocol: as §1
# [45] = biological target: ScHse1
# Protocol: as §1
# [46] = biological target: ScLsb1
# Protocol: as §1
# [47] = biological target: ScLsb2
# Protocol: as §1
# [48] = biological target: ScLsb3
# Protocol: as §1
# [49] = biological target: ScLsb4
# Protocol: as §1
# [50] = biological target: ScMyo3
# Protocol: as §1
# [51] = biological target: ScMyo5
# Protocol: as §1
# [52] = biological target: ScNbp2
# Protocol: as §1
# [53] = biological target: ScPex13
# Protocol: as §1
# [54] = biological target: ScRvs167
# Protocol: as §1
# [55] = biological target: ScSho1
# Protocol: as §1
# [56] = biological target: ScSla1-D1-D2
# Protocol: as §1
# [57] = biological target: ScSla1-D3
# Protocol: as §1
# [58] = biological target: SpAbp1-D1
# Protocol: as §1
# [59] = biological target: SpBbc1
# Protocol: as §1
# [60] = biological target: SpBzz1-D1
# Protocol: as §1
# [61] = biological target: SpBzz1-D2
# Protocol: as §1
# [62] = biological target: SpCyk3
# Protocol: as §1
# [63] = biological target: SpHof1
# Protocol: as §1
# [64] = biological target: SpHof1-2
# Protocol: as §1
# [65] = biological target: SpHof1-3
# Protocol: as §1
# [66] = biological target: SpHse1
# Protocol: as §1
# [67] = biological target: SpLsb1
# Protocol: as §1
# [68] = biological target: SpLsb4
# Protocol: as §1
# [69] = biological target: SpMyo1
# Protocol: as §1
# [70] = biological target: SpNbp2
# Protocol: as §1
# [71] = biological target: SpPex13
# Protocol: as §1
# [72] = biological target: SpRvs167
# Protocol: as §1
# [73] = biological target: SpSla1-D1-D2
# Protocol: as §1
# [74] = biological target: SpSla1-D3
# Protocol: as §1
binder,measurement,setting,value
NRPAIRIPSLKKPAL,SPOT peptide array binding signal intensity,[1],20
same,SPOT peptide array binding signal intensity,[2],12.5
same,SPOT peptide array binding signal intensity,[3],54.5
same,SPOT peptide array binding signal intensity,[4],16
same,SPOT peptide array binding signal intensity,[5],7
same,SPOT peptide array binding signal intensity,[6],2
same,SPOT peptide array binding signal intensity,[7],226
same,SPOT peptide array binding signal intensity,[8],111
same,SPOT peptide array binding signal intensity,[9],800
same,SPOT peptide array binding signal intensity,[10],361
same,SPOT peptide array binding signal intensity,[11],18.5
same,SPOT peptide array binding signal intensity,[12],0.5
same,SPOT peptide array binding signal intensity,[13],114
same,SPOT peptide array binding signal intensity,[14],1.33
same,SPOT peptide array binding signal intensity,[15],21.5
same,SPOT peptide array binding signal intensity,[16],24
same,SPOT peptide array binding signal intensity,[17],5.5
same,SPOT peptide array binding signal intensity,[18],191
same,SPOT peptide array binding signal intensity,[19],44
same,SPOT peptide array binding signal intensity,[20],122
same,SPOT peptide array binding signal intensity,[21],41
same,SPOT peptide array binding signal intensity,[22],25.5
same,SPOT peptide array binding signal intensity,[23],21.8
same,SPOT peptide array binding signal intensity,[24],7
same,SPOT peptide array binding signal intensity,[25],765
same,SPOT peptide array binding signal intensity,[26],≤ 0
same,SPOT peptide array binding signal intensity,[27],27
same,SPOT peptide array binding signal intensity,[28],2.5
same,SPOT peptide array binding signal intensity,[29],10.5
same,SPOT peptide array binding signal intensity,[30],2.75
same,SPOT peptide array binding signal intensity,[31],270
same,SPOT peptide array binding signal intensity,[32],33.3
same,SPOT peptide array binding signal intensity,[33],23
same,SPOT peptide array binding signal intensity,[34],218
same,SPOT peptide array binding signal intensity,[35],4.5
same,SPOT peptide array binding signal intensity,[36],0.75
same,SPOT peptide array binding signal intensity,[37],53.5
same,SPOT peptide array binding signal intensity,[38],9.25
same,SPOT peptide array binding signal intensity,[39],19
same,SPOT peptide array binding signal intensity,[40],31.5
same,SPOT peptide array binding signal intensity,[41],12.5
same,SPOT peptide array binding signal intensity,[42],20
same,SPOT peptide array binding signal intensity,[43],243
same,SPOT peptide array binding signal intensity,[44],≤ 0
same,SPOT peptide array binding signal intensity,[45],2200
same,SPOT peptide array binding signal intensity,[46],118
same,SPOT peptide array binding signal intensity,[47],12.5
same,SPOT peptide array binding signal intensity,[48],40
same,SPOT peptide array binding signal intensity,[49],10
same,SPOT peptide array binding signal intensity,[50],1
same,SPOT peptide array binding signal intensity,[51],≤ 0
same,SPOT peptide array binding signal intensity,[52],169
same,SPOT peptide array binding signal intensity,[53],23.8
same,SPOT peptide array binding signal intensity,[54],39.8
same,SPOT peptide array binding signal intensity,[55],412
same,SPOT peptide array binding signal intensity,[56],167
same,SPOT peptide array binding signal intensity,[57],4
same,SPOT peptide array binding signal intensity,[58],135
same,SPOT peptide array binding signal intensity,[59],3.75
same,SPOT peptide array binding signal intensity,[60],92
same,SPOT peptide array binding signal intensity,[61],≤ 0
same,SPOT peptide array binding signal intensity,[62],5
same,SPOT peptide array binding signal intensity,[63],66.5
same,SPOT peptide array binding signal intensity,[64],1.5
same,SPOT peptide array binding signal intensity,[65],850
same,SPOT peptide array binding signal intensity,[66],664
same,SPOT peptide array binding signal intensity,[67],43.5
same,SPOT peptide array binding signal intensity,[68],27.5
same,SPOT peptide array binding signal intensity,[69],≤ 0
same,SPOT peptide array binding signal intensity,[70],104
same,SPOT peptide array binding signal intensity,[71],3
same,SPOT peptide array binding signal intensity,[72],13.3
same,SPOT peptide array binding signal intensity,[73],≤ 0
same,SPOT peptide array binding signal intensity,[74],≤ 0
